A selection: hits, their analogues and other compounds. The true share with any hit is near 3.8%.
Mdm2 MdmX PPI – inhibitors of human Mdm2-MdmX association, primary screen, cell-based, luminescence, split luciferase, SaOS-2, uHTS | SaOS-2 split-luciferase Mdm2/MdmX complementation | inhibition, % at 8 µM | actives 3% (n = 330,000) | AID 485346, 2010;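 active = inhibition of at least 50% at 8 µM in the primary screen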
Target sequence (O15151 whole entry, looked up): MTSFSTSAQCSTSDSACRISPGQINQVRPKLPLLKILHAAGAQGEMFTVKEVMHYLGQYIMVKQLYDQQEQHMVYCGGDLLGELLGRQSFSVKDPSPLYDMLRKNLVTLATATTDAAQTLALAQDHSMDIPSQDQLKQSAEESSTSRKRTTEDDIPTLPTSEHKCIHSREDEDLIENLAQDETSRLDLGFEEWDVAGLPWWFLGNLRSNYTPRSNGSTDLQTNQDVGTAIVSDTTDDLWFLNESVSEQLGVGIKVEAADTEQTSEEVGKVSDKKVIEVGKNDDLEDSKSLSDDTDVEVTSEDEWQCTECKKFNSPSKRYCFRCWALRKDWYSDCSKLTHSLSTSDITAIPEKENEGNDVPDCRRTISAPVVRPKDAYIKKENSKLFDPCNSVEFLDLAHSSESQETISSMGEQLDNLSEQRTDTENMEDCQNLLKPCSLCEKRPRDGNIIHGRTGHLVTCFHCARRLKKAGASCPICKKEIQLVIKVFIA
Target sequence (Q00987 whole entry, looked up): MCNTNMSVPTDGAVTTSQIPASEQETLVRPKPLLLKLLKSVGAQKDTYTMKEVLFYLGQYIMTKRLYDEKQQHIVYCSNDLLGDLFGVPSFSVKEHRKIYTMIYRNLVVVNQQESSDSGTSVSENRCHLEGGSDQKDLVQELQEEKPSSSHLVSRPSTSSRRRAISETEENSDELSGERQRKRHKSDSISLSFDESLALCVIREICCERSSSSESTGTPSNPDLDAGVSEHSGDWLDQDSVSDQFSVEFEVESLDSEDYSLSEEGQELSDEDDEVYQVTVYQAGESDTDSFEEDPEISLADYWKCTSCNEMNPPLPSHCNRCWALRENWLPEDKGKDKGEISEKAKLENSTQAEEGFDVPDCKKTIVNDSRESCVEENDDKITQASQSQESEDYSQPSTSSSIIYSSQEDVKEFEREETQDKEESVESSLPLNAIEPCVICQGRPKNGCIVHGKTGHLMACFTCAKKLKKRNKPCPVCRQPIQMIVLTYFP
Jurkat NFkB inh – inhibitors of induced NF-kB luciferase reporter, primary screen, TCR NF-kB activation inhibitor project, cell-based, luminescence, uHTS; Jurkat, PMA/ionomycin-induced NF-kB luciferase reporter; inhibition, % at 4 µM; actives 0.53% (n = 330,000); in the data active = inhibition above about 50%
Shn3 3UTR inh – reduction of Shn3 3'UTR firefly luciferase signal, primary screen, Schnurri-3 inhibitor project, cell-based, Clone20 osteoblasts, set 2; AID 588674, 2011; actives 0.52% (n = 360,000); Clone20 osteoblast Shn3 3'UTR firefly luciferase, 24 h; inhibition, % at 12.5 µM;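 active = mean inhibition of at least 75% with every replicate also reaching 75%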;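 also: 0% = median of neutral control wells and 100% = pilot-screen positive control compound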
697 NFkB inh – inhibitors of PMA/ionomycin-induced NF-kB reporter, 697 cells, primary screen, B-cell NF-kB inhibitor project, cell-based, luminescence, uHTS. 697 B-cell NF-kB luciferase reporter, 16 h. inhibition, % at 4 µM. actives 0.33% (n = 330,000); in the data active = inhibition above about 35%
Gli-Sufu antag – Gli-Sufu pathway antagonists, primary screen, luciferase luminescence, Sufu-KO-LIGHT cells, uHTS; Sufu-KO-LIGHT fibroblasts, Gli luciferase reporter luminescence; inhibition, % at 5 µM; actives 0.74% (n = 340,000);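 active = inhibition above about 55%, limit read from the data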;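 also: 0% = DMSO-treated cells and 100% = wells with medium but no cells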
Mdm2 MdmX conf – Mdm2-MdmX complex disruptors, retested hits, confirmation, luminescence, single concentration; shares compounds with Mdm2 MdmX PPI; Mdm2-MdmX binding, luminescent assay; inhibition, % at 8 µM; actives 55% (n = 10,000); AID 489028, 2010; in the data active = inhibition above about 40%
FLuc counter – full-length luciferase signal inhibition, confirmation, counter-screen for Mdm2/MdmX interaction inhibitor project, cell-based, single concentration, SaOS-2; shares compounds with Mdm2 MdmX PPI; SaOS-2 full-length luciferase counterscreen, luminescence; inhibition, % at 8 µM; actives 77% (n = 6,200); AID 504607, 2011;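 active = mean inhibition at 8 µM reaching about 37%, which flags the compound as non-specific, limit read from the data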;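 also: p53-null SaOS-2 cells with luciferase driven by a doxycycline-inducible promoter; compound on cells about two nights before reading with doxycycline added after day one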
Active calls of the source: *; x = no result given.

SMILES	Mdm2 MdmX PPI	Jurkat NFkB inh	Shn3 3UTR inh	697 NFkB inh	Gli-Sufu antag	Mdm2 MdmX conf	others
CCOC(=O)c1[nH]c(COC(=O)c2ccccc2NC(=O)c2ccco2)c(C(=O)OCC)c1C	-32.9	-9.5	2.0	20.8	12.0	x
Cc1ccc(N2C(=O)N3[C@H]4c5ccccc5OC[C@@H]4[C@@H](c4ccccc4)[C@@]3(C)C2=O)cc1	51.7*	11.6	-10.4	-23.3	6.9	17.2
CCc1nnc2n1N=C(c1ccc(Br)cc1)CS2	3.6	26.5	-30.4	27.7	1.0	x
COc1cc(NC(=O)c2ccccc2)c(OC)cc1NC(=O)CSc1[nH]c(=O)cc(C)c1C#N	83.8*	23.4	0.9	-0.1	-31.8	34.2
CNC(=O)c1ccsc1NC(=O)c1ccc2c(c1)CCCC2	-96.1	-65.3	-35.9	-57.2	-57.3	x
COc1ccc(C(C)=O)cc1CSc1ccc(S(=O)(=O)N2CCCCC2)cn1	10.0	4.7	16.9	12.5	4.7	x
c1ccc(-c2ccc3ncccc3n2)cc1	x	x	-51.1	x	x	x
COc1ccc([C@H]2CC(=O)C=C(c3ccc4ncccc4c3)C2)cc1OC	3.6	19.5	5.6	-9.9	10.0	x
C[C@@H]1CN([C@H](C)CO)S(=O)(=O)c2ccc(Br)cc2O[C@H]1CN(C)C(=O)Cc1ccccn1	x	x	-22.4	x	x	x
Cc1ccc(Oc2c(C(N)=O)cc([N+](=O)[O-])cc2[N+](=O)[O-])cc1	94.5*	6.5	93.5*	-9.7	0.1	95.1*	FLuc counter=52.0*
O=C(CCl)NC(Cc1ccccc1)c1ccccc1 (stereo not given)	73.6*	17.7	-14.8	9.9	-2.6	51.0*	FLuc counter=44.0*
COc1ccc([C@]2(C(C)C)ON(c3ccccc3C(F)(F)F)C2=O)cc1	82.0*	0.0	-25.7	7.3	-9.3	41.1*	FLuc counter=51.4*
Cc1cc2cc(C#N)c(SCC(=O)Nc3nonc3C)nc2cc1C	68.9*	-36.7	-15.5	-4.8	-36.0	29.4
CCOC(=O)CNC(=O)C1(/C=C/c2ccccc2)CC(=O)N1c1ccc(C)cc1 (stereo not given)	4.6	11.6	-5.2	12.5	3.6	x
CCN(CC)S(=O)(=O)c1ccc(C(=O)Nc2nnc(CSC)o2)cc1	24.9	3.4	-18.5	-4.3	-3.0	x
CCc1ccc(N=c2c([N+](=O)[O-])nn(-c3ccc4c(c3)OCCO4)n2O)cc1	41.0	-3.9	5.4	-12.6	-5.1	x
O=C(Nc1ccc(OC(F)F)cc1)Nc1cccc(C(F)(F)F)c1	76.0*	8.0	-1.2	-12.1	-6.4	93.2*	FLuc counter=24.4
C=CCCC(=O)Nc1nc(C)c(-c2csc(Nc3cc(OC)ccc3OC)n2)s1	65.7*	46.2	25.8	-4.5	6.0	60.0*	FLuc counter=45.8*
COc1ccc(C(=O)N/C(N)=N/c2nc3ccccc3o2)cc1	-5.5	-9.2	x	-17.5	-34.3	x
CC1(Cc2ccc(C(F)(F)F)o2)C(=O)Nc2cc(-c3ccc(F)cc3F)ccc21 (stereo not given)	x	x	65.4	x	x	x
Cc1cc(=O)oc2n[nH]c(-c3ccccc3)c12	-1.3	12.0	-2.9	11.9	-1.0	x
COc1cc2[nH]c3c(N4CCN(c5ccc(Cl)cc5)CC4)ncnc3c2cc1OC	53.2*	-8.7	12.5	22.9	28.3	30.6
CC(=O)c1ccc(Oc2ncnc(N)c2[N+](=O)[O-])cc1	60.2*	4.7	4.3	-2.3	14.6	60.3*	FLuc counter=45.0*
COc1ccc(/C(N)=N/OC(=O)N2CCOCC2)cc1	61.8*	-28.3	-10.3	-34.8	-12.9	25.9
Cc1cc(C)c2sc(N(CCCN(C)C)C(=O)c3ccc(S(=O)(=O)N4CCCc5ccccc54)cc3)nc2c1	99.2*	18.9	-1.5	-10.4	0.1	56.9*	FLuc counter=73.0*
SMILES	Mdm2 MdmX PPI	Jurkat NFkB inh	Shn3 3UTR inh	697 NFkB inh	Gli-Sufu antag	Mdm2 MdmX conf	others
CCc1cc(=O)oc2cc3occ(-c4ccc(OC)c(F)c4)c3cc12	64.0*	48.1	19.4	-14.3	22.9	73.7*	FLuc counter=61.9*
Cn1c(CN2CCN(c3ccc(Cl)cc3)CC2)nc2ccccc21	11.1	3.4	-2.3	16.1	-0.4	x
O=S(=O)(Nc1cc(S(=O)(=O)N2CCOCC2)ccc1NCC1CCCO1)c1ccc(F)cc1 (stereo not given)	-2.8	-6.5	2.8	-6.0	4.0	x
CCSc1nnc(-c2ccccc2N=Cc2c(C)[nH]n(-c3ccccc3)c2=O)c(=O)[nH]1	18.9	-7.2	1.5	4.5	-0.9	x
COC(=O)c1ccccc1NC(=O)c1cc(-c2cccs2)on1	60.4*	-5.2	8.7	-23.3	-4.8	-8.0
OCCNCc1c(OCc2ccc(Cl)cc2)ccc2ccccc12	53.0*	26.8	67.7	8.7	1.5	41.2*	FLuc counter=70.0*
CC(=O)C(Cc1ccccc1)NC(=O)CCl (stereo not given)	39.1	9.2	-45.8	18.9	-1.1	x
CC(C)OC(=O)c1c2nc3ccccc3nc2n2c1[nH]c(=O)c1ccccc12	59.5*	16.1	x	24.9	x	32.9	FLuc counter=47.8*
O=C(NNC(=O)C12CC3CC(CC(C3)C1)C2)c1cnccn1	9.6	-1.0	14.5	2.1	2.9	x
N#CC1=C(N)N2C(=C(C#N)C1c1ccccc1)Sc1ccccc12 (stereo not given)	4.1	-31.7	x	-0.1	x	x
COc1ccc(C[C@H]2CN3C(=NC[C@@H]3C(C)C)N2C[C@H](C)NC(=O)c2ccc(C)c(Br)c2)cc1	52.3*	1.3	20.0	-1.4	21.6	19.6
CCOc1cc(/C=N/NC(=O)CCc2n[nH]c(=O)[nH]c2=O)ccc1O	4.9	-3.1	2.9	-15.2	2.1	x
Cc1cc(/C=N/n2cnnc2)c(C)n1-c1ccc(Cl)cc1	6.8	18.5	-1.3	18.0	1.1	x
CCn1c(=O)cc(SCC(=O)N(C)Cc2ccccc2)c2ccccc21	50.9*	-5.7	6.4	16.2	20.4	30.2
COc1cc(CNC(=O)Nc2nc(C(N)Cc3ccc(C(F)(F)F)cc3)cs2)cc(OC)c1OC (stereo not given)	x	x	-11.5	x	x	x
CNC(=O)c1ccc(S(=O)(=O)c2ccc(Cl)cc2)c(NC(C)=O)c1	9.6	0.8	-10.6	7.4	1.8	x
CCOC(=O)/C=c1\s/c(=C\c2ccc(C(F)(F)F)cc2)c(=O)n1CC(=O)NCc1ccco1	75.7*	-18.2	-10.7	-30.1	6.6	31.4

Screening results from PubChem BioAssay.
